TROY signal inh: blocks TROY-dependent signaling in reporter cells; Q293 LMP1-TROYcd NF-kB luciferase reporter, 4 h; inhibition, % at 10 µM; 0.98% of 360,000 active; AID 1347056;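 active means compounds whose plate-normalised and pattern-corrected inhibition of the luciferase reporter signal at the single screening dose is 50% or more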
TWEAK Fn14 block: blocks TWEAK-Fn14 interaction in a reporter cell assay | inhibition, % at 10 µM | AID 1159606 | 2% of 360,000 active | TWEAK-stimulated Fn14 reporter cells, luciferase luminescence, 8 h; in the data active means inhibition above about 50%
EBV LMP1 NFkB: reduces LMP1-driven NF-kappaB luciferase signal; LMP1-induced NF-kappaB luciferase reporter cells, luminescence; 0.69% of 350,000 active; inhibition, % at 12.5 µM; AID 504558; in the data active means inhibition above about 41%; inconclusive means no clear call, values can overlap the other calls;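 further: 0% = neutral control wells and 100% = reference inhibitor control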
LGR2 inh: Drosophila LGR2 receptor signaling inhibition | HEK293 LGR2, CRE-luciferase, bursicon-stimulated, 4 h | inhibition, % at 9.99 µM | 0.35% of 380,000 active | AID 720647;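 active means drop in luminescence signal, shown as inhibition above about 50% in the replicate tests, limit read from the data, passing the limit was not always enough; inconclusive means probably only some replicates passing the limit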;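 further: agonist challenge used bursicon conditioned medium at about half maximal strength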
EWS-Fli inh: inhibitors of EWS/Fli oncoprotein transcriptional activity | A673 NR0B1-luciferase reporter, viability-normalised | inhibition, % at 12.6 µM | 0.67% of 350,000 active | AID 651661;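 active means mean inhibition of at least 50% after viability correction, with every replicate also passing that limit; inconclusive means mean reaches 50% but only one of two replicates passes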;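 further: firefly luciferase signal divided by Alamar Blue viability fluorescence both relative to DMSO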
An asterisk follows results filed as active; u = inconclusive; x = no result given; ! = repeats disagree. This is a sample that favours compounds with a hit; in the whole collection about 2.5% have one here.

SMILES	TROY signal inh	TWEAK Fn14 block	EBV LMP1 NFkB	LGR2 inh	EWS-Fli inh
CCN1C(=O)CC(c2ccccc2)N(C2CCCC2)c2nc(Nc3ccc(C(=O)NC4CCN(C)CC4)cc3OC)ncc21 (configuration not stated)	-13.7	0.0	-13.8	x	x
Cc1ccc(C(=O)Nc2ccc3c(c2)OCO3)cc1	23.9	52.8*	6.4	x	x
C[C@H](CO)N1C[C@H](C)[C@@H](CN(C)C(=O)Nc2ccc(C(F)(F)F)cc2)Oc2ccc(NC(=O)CCCCCC(=O)Nc3ccccc3N)cc2C1=O	x	x	x	32.9	x
O=C(Nc1ccc(F)cc1)N1CCCCN2[C@H](C1)[C@H](c1ccc(-c3ccccc3F)cc1)[C@@H]2CO	x	x	x	x	-1.1
COc1ccc(-c2cc(C(=O)N3CCOCC3)no2)cc1	41.1	65.3*	28.5	53.4*	36.7
NC(=S)N=Nc1ccc(NN=C(N)N)cc1	17.3	11.6	86.3*	9.7	-5.9
CN(Cc1ccccc1)c1nc(-c2ccc([N+](=O)[O-])cc2)nc2ccccc12	-21.5	3.4	15.3	x	x
Cc1ccc(NC(=S)NC(=O)c2ccc(F)cc2)cc1S(=O)(=O)Nc1cccc(Cl)c1	50.5*	67.6*	13.9	-17.9	44.0
c1ccc(-c2sc3ccccc3c2-c2ccc(OCCN3CCCC3)cc2)cc1	3.4	-10.2	-11.8	-19.6	44.9
Fc1cccc(/C=N/Nc2nncc3ccccc23)c1	-33.1	45.9	-9.1	12.0	21.6
O=C(CSc1c(Cl)cccc1Cl)N1CCC(c2nc3ccccc3s2)CC1	51.3*	18.5	5.2	x	x
O=C(CNC(c1ccccc1)c1ccccc1)Nc1ccccc1F	-4.3	16.9	5.0	15.5	5.6
COc1ccc(NC(=S)NC(=O)c2cccnc2)cc1	-5.7	-24.6	-11.8	2.0	-7.3
Cc1cc(/C=C2/C(=O)NN(c3ccccc3)C2=O)c(C)n1-c1ccc(O)cc1	82.7*	88.0*	37.3	44.8	3.2
CCCNC(=O)C[C@H]1CC[C@H]2[C@@H](COc3ccc(NC(=O)C4CCOCC4)cc3C(=O)N2C)O1	x	x	x	-22.1	x
Cc1ccc(S(=O)(=O)N(C)C[C@@H]2OCCCC[C@H](C)Oc3ccc(NC(=O)Nc4c(C)noc4C)cc3C(=O)N([C@H](C)CO)C[C@@H]2C)cc1	x	x	x	2.2	8.5
Cc1ccc(C(=O)O/N=C(\N)c2ccccn2)c(C)c1	87.3*	103.9*	87.0*	100.9*	77.2*
O=[N+]([O-])c1ccccc1S(=O)NCc1c(Cl)cccc1Cl (configuration not stated)	54.7*	7.8	x	-2.5	-5.2
CC(=O)N1N=C(c2ccc(Cl)cc2)CC1c1ccc([N+](=O)[O-])cc1 (configuration not stated)	-15.0	79.8*	-16.9	-15.0	4.0
C[C@H](O)C#Cc1cnc2c(c1)C(=O)N([C@H](C)CO)C[C@@H](C)[C@@H](CN(C)C(=O)CN1CCOCC1)O2	x	x	x	11.6	-15.0
CO[C@@H]1CN(C)C(=O)c2ccc(NS(=O)(=O)c3ccccc3)cc2OC[C@H](C)N(C(=O)NC(C)C)C[C@@H]1C	x	x	x	-10.5	3.7
COc1ccc(/C=C2\SC(=O)N(CCNC(=O)Cc3coc4cc(OC)ccc34)C2=O)cc1	0.6	41.3	-9.3	x	-17.8
N#C[C@@H]1[C@@H](c2ccc(C#CC3CCCCC3)cc2)[C@H](CO)N1C(=O)c1cccc(F)c1	x	x	x	-4.0	16.5
CCCNC(=O)C[C@@H]1C[C@@H]2c3cc(NC(=O)c4cccnc4)ccc3O[C@@H]2[C@H](CO)O1	x	x	x	-4.2	-2.1
OCc1cccc(-c2cnc3c(Nc4cccc(OC(F)(F)C(F)F)c4)nccn23)c1	42.5	57.2*	x	65.5*	-41.4
COc1cc(C=NO)nc(-c2ccccn2)c1	10.4	0.0	57.1*	3.7	u
CN1C(=O)c2cc(NC(=O)c3cccc(F)c3)ccc2OC[C@H]2O[C@H](CC(=O)Nc3ccccc3)CC[C@H]21	x	x	x	0.3	7.3
CCS(=O)(=O)N1CCN(C(=O)c2ccco2)CC1	-14.7	7.1	-6.4	5.9	-5.3
C=CCn1c(CSCc2ccc(C)cc2)nnc1SCC(=O)NCc1ccccc1	x	73.9*	-1.8	-16.6	x

Screening data as filed in PubChem BioAssay.
